# Inconclusive results are not listed. Active and inactive are the calls of the source. Calls come from the whole dose curve; as a rule, active = well fitted curve in the direction sought with a large enough effect; inconclusive = small, poorly fitted or top-dose-only effect, or another doubt; inactive = no such curve, though single readings can be large; an effect the other way counts as inactive or inconclusive.
# Assay: BET inhibitor-based combinations targeting novel dependencies in MECOM-rearranged (r) AML: SET-2 cell line (AID 2202231); note: nearly all actives have a fitted effect of over 35% in size;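 for viability: plate controls were DMSO treated cells for no effect and wells without cells for full effect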
# Conditions: SET-2 AML cells viability, CellTiter-Glo luminescence, 48 h; viability: stronger effect = lower value, concentration not given here
# Method in brief: (§1)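 Luminescent ATP readout (CellTiter-Glo) after 48 hr drug exposure gives viability. Curves span 11 concentrations and are normalized to DMSO and empty wells. Activity is reported as area under the curve and its Z-transform within each cell line.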
# Potency is the fitted concentration of half-maximal effect.
SMILES,viability,Potency
O=C1C(c2c(O)[nH]c3ccccc23)=Nc2ccccc21,103% (inactive),–
CC(C(=O)O)c1ccc2c(c1)CC(=O)c1ccccc1S2 (configuration not stated),114% (inactive),–
CC(=O)OCC(=O)[C@@]1(O)[C@H](C)C[C@H]2[C@@H]3C=C(C)C4=Cc5c(cnn5-c5ccccc5)C[C@]4(C)[C@@H]3[C@@H](O)C[C@@]21C,96.5% (inactive),–
CC(C)Nc1cc(-c2c[nH]c(C(=O)N[C@H](CO)c3cccc(Cl)c3)c2)c(Cl)cn1,–,20.9 µM (active)
CCOc1ccc(Nc2nc(-c3c(C)nc4ccccn34)cs2)cc1,–,0.132 µM (active)
O=C(CCCCCCNC(=O)c1cnc(N(c2ccccc2)c2ccccc2)nc1)NO,–,6.61 µM (active)
CN(C)c1cccc(-c2c3c(=O)n(-c4ccccc4Cl)[nH]c3cc(=O)n2C)c1,110% (inactive),–
CC1(COc2ccc3c(c2)ncn3-c2ccc3cccc(N4CCC(N)CC4)c3n2)COC1,–,13.2 µM (active)

# Assay: BET inhibitor-based combinations targeting novel dependencies in MECOM-rearranged (r) AML: OCI-AML3 cell line (AID 2202232); note: nearly all actives have a fitted effect of over 35% in size;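 for viability (% of control): plate controls were DMSO vehicle wells for no effect and wells without cells for full effect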
# Conditions: CellTiter-Glo luminescence, 48 h; Potency: OCI-AML3 viability; series mostly up to 46 µM; viability (% of control): at the top concentration
# Method in brief: as §1
SMILES,viability (% of control),Potency
O=C1C(c2c(O)[nH]c3ccccc23)=Nc2ccccc21,115% (inactive),–
CC(C(=O)O)c1ccc2c(c1)CC(=O)c1ccccc1S2 (configuration not stated),110% (inactive),–
CC(=O)OCC(=O)[C@@]1(O)[C@H](C)C[C@H]2[C@@H]3C=C(C)C4=Cc5c(cnn5-c5ccccc5)C[C@]4(C)[C@@H]3[C@@H](O)C[C@@]21C,98.2% (inactive),–
CC(C)Nc1cc(-c2c[nH]c(C(=O)N[C@H](CO)c3cccc(Cl)c3)c2)c(Cl)cn1,–,2.35 µM (active)
CCOc1ccc(Nc2nc(-c3c(C)nc4ccccn34)cs2)cc1,–,0.0833 µM (active)
O=C(CCCCCCNC(=O)c1cnc(N(c2ccccc2)c2ccccc2)nc1)NO,–,5.9 µM (active)
CN(C)c1cccc(-c2c3c(=O)n(-c4ccccc4Cl)[nH]c3cc(=O)n2C)c1,109% (inactive),–
CC1(COc2ccc3c(c2)ncn3-c2ccc3cccc(N4CCC(N)CC4)c3n2)COC1,–,7.42 µM (active)

# Assay: BET inhibitor-based combinations targeting novel dependencies in MECOM-rearranged (r) AML: MV-4-11 cell line (AID 2202233); note: nearly all actives have a fitted effect of over 45% in size;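 for viability, % of control: plate controls were DMSO for no effect and blank wells for full effect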
# Conditions: MV-4-11 AML viability, CellTiter-Glo luminescence, 48 h; series mostly up to 46 µM; viability, % of control: at the top concentration
# Method in brief: (§2)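 Luminescent ATP readout (CellTiter-Glo, 15 min at room temperature) after 48 hr drug exposure gave viability. Dose-response curves, normalized to DMSO and empty-well controls, were summarized as area under the curve and its mean-centred Z-score.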
SMILES,"viability, % of control",Potency
CC(C(=O)O)c1ccc2c(c1)CC(=O)c1ccccc1S2 (configuration not stated),119% (inactive),–
CC(C)Nc1cc(-c2c[nH]c(C(=O)N[C@H](CO)c3cccc(Cl)c3)c2)c(Cl)cn1,–,13.2 µM (active)
CCOc1ccc(Nc2nc(-c3c(C)nc4ccccn34)cs2)cc1,–,0.105 µM (active)
O=C(CCCCCCNC(=O)c1cnc(N(c2ccccc2)c2ccccc2)nc1)NO,–,2.35 µM (active)
CN(C)c1cccc(-c2c3c(=O)n(-c4ccccc4Cl)[nH]c3cc(=O)n2C)c1,120% (inactive),–
CC1(COc2ccc3c(c2)ncn3-c2ccc3cccc(N4CCC(N)CC4)c3n2)COC1,–,0.0332 µM (active)

# Assay: BET inhibitor-based combinations targeting novel dependencies in MECOM-rearranged (r) AML: HNT-34 cell line (AID 2202234); note: nearly all actives have a fitted effect of over 35% in size;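 for viability (% of control): plate controls were vehicle wells for no effect and cell-free wells for full effect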
# Conditions: HNT-34 AML viability, CellTiter-Glo luminescence, 48 h; series mostly up to 46 µM; viability (% of control): at the top concentration
# Method in brief: as §2
SMILES,viability (% of control),Potency
CC(=O)OCC(=O)[C@@]1(O)[C@H](C)C[C@H]2[C@@H]3C=C(C)C4=Cc5c(cnn5-c5ccccc5)C[C@]4(C)[C@@H]3[C@@H](O)C[C@@]21C,88.9% (inactive),–
CC(C)Nc1cc(-c2c[nH]c(C(=O)N[C@H](CO)c3cccc(Cl)c3)c2)c(Cl)cn1,–,4.68 µM (active)
O=C(CCCCCCNC(=O)c1cnc(N(c2ccccc2)c2ccccc2)nc1)NO,–,7.42 µM (active)
CN(C)c1cccc(-c2c3c(=O)n(-c4ccccc4Cl)[nH]c3cc(=O)n2C)c1,99.8% (inactive),–
CC1(COc2ccc3c(c2)ncn3-c2ccc3cccc(N4CCC(N)CC4)c3n2)COC1,–,5.9 µM (active)

# Assay: BET inhibitor-based combinations targeting novel dependencies in MECOM-rearranged (r) AML: UCSD-AML1 cell line (AID 2202235); note: nearly all actives have a fitted effect of over 40% in size;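 for viability (% of control): plate controls were DMSO vehicle wells for no effect and blank wells for full effect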
# Conditions: UCSD-AML1 AML cells viability, CellTiter-Glo, 48 h; series mostly up to 46 µM; viability (% of control): at the top concentration
# Method in brief: as §2
SMILES,viability (% of control),Potency
O=C1C(c2c(O)[nH]c3ccccc23)=Nc2ccccc21,111% (inactive),–
CC(C(=O)O)c1ccc2c(c1)CC(=O)c1ccccc1S2 (configuration not stated),112% (inactive),–
CC(=O)OCC(=O)[C@@]1(O)[C@H](C)C[C@H]2[C@@H]3C=C(C)C4=Cc5c(cnn5-c5ccccc5)C[C@]4(C)[C@@H]3[C@@H](O)C[C@@]21C,92% (inactive),–
CC(C)Nc1cc(-c2c[nH]c(C(=O)N[C@H](CO)c3cccc(Cl)c3)c2)c(Cl)cn1,–,7.42 µM (active)
CCOc1ccc(Nc2nc(-c3c(C)nc4ccccn34)cs2)cc1,–,0.0934 µM (active)
O=C(CCCCCCNC(=O)c1cnc(N(c2ccccc2)c2ccccc2)nc1)NO,–,7.42 µM (active)
CN(C)c1cccc(-c2c3c(=O)n(-c4ccccc4Cl)[nH]c3cc(=O)n2C)c1,102% (inactive),–
CC1(COc2ccc3c(c2)ncn3-c2ccc3cccc(N4CCC(N)CC4)c3n2)COC1,–,4.17 µM (active)

# Assay: BET inhibitor-based combinations targeting novel dependencies in MECOM-rearranged (r) AML: AML-191 cell line (AID 2202236; note: nearly all actives have a fitted effect of over 35% in size;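 for viability (% of control): plate controls were vehicle wells for no effect and wells without cells for full effect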)
# Conditions: AML-191 viability, CellTiter-Glo luminescence, 48 h; series mostly up to 46 µM; viability (% of control): at the top concentration
# Method in brief: as §1
SMILES,viability (% of control),Potency
O=C1C(c2c(O)[nH]c3ccccc23)=Nc2ccccc21,105% (inactive),–
CC(C(=O)O)c1ccc2c(c1)CC(=O)c1ccccc1S2 (configuration not stated),103% (inactive),–
CC(C)Nc1cc(-c2c[nH]c(C(=O)N[C@H](CO)c3cccc(Cl)c3)c2)c(Cl)cn1,–,7.42 µM (active)
CCOc1ccc(Nc2nc(-c3c(C)nc4ccccn34)cs2)cc1,–,0.0833 µM (active)
O=C(CCCCCCNC(=O)c1cnc(N(c2ccccc2)c2ccccc2)nc1)NO,–,7.42 µM (active)
CN(C)c1cccc(-c2c3c(=O)n(-c4ccccc4Cl)[nH]c3cc(=O)n2C)c1,107% (inactive),–
CC1(COc2ccc3c(c2)ncn3-c2ccc3cccc(N4CCC(N)CC4)c3n2)COC1,–,2.09 µM (active)

# Reference: PubChem BioAssay (NCATS)
